Records with an inconclusive call do not appear. Calls of active or inactive are those of the source. The call rests on the fitted dose curve; in most records, active means well fitted inhibition curve with a large enough effect; inconclusive means small, poorly fitted or top-dose-only effect; inactive means no such curve, though single readings can be large or run the other way.
Each compound was assayed against Luciferin 4-monooxygenase (Photinus pyralis) (UniProt P08659) (assay: FLuc inhibitory activity for the follow-up compounds in a biochemical assay with Km concentrations of substrate). Conditions: purified FLuc, Km substrates, luminescence; series mostly up to 57.5 µM; activity change, negative = inhibition: at the top concentration.
Chain of Luciferin 4-monooxygenase (Photinus pyralis) (P08659 whole entry, looked up): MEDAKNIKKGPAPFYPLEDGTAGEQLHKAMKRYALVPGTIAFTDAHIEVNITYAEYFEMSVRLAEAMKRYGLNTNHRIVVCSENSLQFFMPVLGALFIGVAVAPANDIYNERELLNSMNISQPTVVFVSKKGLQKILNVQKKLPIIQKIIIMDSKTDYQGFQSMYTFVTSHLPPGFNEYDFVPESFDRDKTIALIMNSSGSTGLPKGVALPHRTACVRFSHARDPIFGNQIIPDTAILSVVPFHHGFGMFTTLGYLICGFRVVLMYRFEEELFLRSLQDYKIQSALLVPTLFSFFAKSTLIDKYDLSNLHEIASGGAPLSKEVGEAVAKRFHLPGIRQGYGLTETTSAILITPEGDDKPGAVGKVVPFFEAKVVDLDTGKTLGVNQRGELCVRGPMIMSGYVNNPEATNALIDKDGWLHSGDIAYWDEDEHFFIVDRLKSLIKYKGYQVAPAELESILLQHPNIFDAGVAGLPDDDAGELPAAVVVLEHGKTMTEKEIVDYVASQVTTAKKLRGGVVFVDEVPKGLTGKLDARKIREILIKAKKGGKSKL
Source text: NCGC Assay Overview: Firefly (Photinus pyralis) luciferase is one of the most commonly used transcriptional reporters. It is considered one of the more dynamically responsive reporters - that is, responsive to changes in reporter transcription - as it requires no post-translational modifications and is enzymatically active directly after protein synthesis (Wood, 1998). With no endogenous expression in mammalian cells and without the requirement of external excitation, it offers very little background signal, thus generally providing excellent signal to background for most assays. Previous profiling work to determine the prevalence of compounds that affect FLuc enzymatic activity (PubChem AID 411) identified that ~3% of the MLSMR library (then at ~72K) inhibited FLuc. […] Of the compounds identified in this profile that inhibited FLuc, 151 compounds were selected for further analysis, in an effort to better understand their mode of inhibiting FLuc. The assay described here confirms the FLuc inhibitory activity of the 151 compounds.
NCGC Assay Protocol Summary: Reagents: 50mM Tris acetate, pH 7.5; 10mM Mg acetate; 10uM D-luciferin (Sigma #L9504); 10uM ATP; 0.01% Tween-20; 0.05% BSA; 10nM P. pyralis luciferase (Sigma #L9506) Control compounds used were two known firefly luciferase inhibitors (3-(5-(3-chlorophenyl)-1,2,4-oxadiazol-3-yl)benzoic acid and 5-(2-fluorophenyl)-3-phenyl-1,2,4-oxadiazole), and DMSO. Three microliters containing firefly luciferase substrates in buffer (final concentrations: 50mM Tris acetate, pH 7.5, 10mM Mg acetate, 0.01% Tween-20, 0.05% BSA, 10uM D-luciferin, and 10uM ATP) are dispensed into each well of a Greiner white, solid-bottom 1536-well format plate using a flying reagent dispenser (FRD). These assay plates were then treated with 23nL of compound or DMSO using a Kalypsys pin tool, which allows for delivery of a 12-point intraplate titration of each compound to the assay plate (quantitative HTS), with a final compound concentrations ranging from approximately ~60uM to 0.3nM. One microliter of firefly luciferase in 500mM Tris-acetate buffer was then delivered by FRD to each well for a final enzyme concentration of 10nM. Luciferase activity was then measured using a ViewLux CCD imager (PerkinElmer), with an average exposure time of 2-30 seconds (2X binning, medium/high gain).
With COc1ccc2nc(NC(=O)c3ccc([N+](=O)[O-])o3)sc2c1 the Potency was 3660 nM (active). In the case of O=C(O)c1ccc(NC(=O)c2cccc(C(=O)Nc3ccc(C(=O)O)cc3)c2)cc1, the “activity change, negative = inhibition” value is reported as -8.45% (inactive). With O=C(Nc1ccccc1C(=O)O)c1cccc(NC(=O)c2ccccc2Br)c1 the Potency was 32600 nM (active). In the case of O=C(Nc1ccccc1C(=O)O)c1cccc(NC(=O)c2ccc(Br)o2)c1, the Potency is reported as 23100 nM (active). In the case of O=C(Nc1ccccc1C(=O)O)c1ccc(NC(=O)C2CC2)cc1, the Potency is reported as 2590 nM (active). For CC(C)c1ccc(-c2nc3ccccc3s2)cc1, the Potency was 29.1 nM (active). Cc1cccc(C(=O)Nc2ccccc2C(=O)Nc2ccc(C(=O)O)cc2)c1 was tested, and the Potency was 11600 nM (active). CCOc1ccc(C(=O)Nc2ccccc2C(=O)O)cc1 was tested, and the Potency was 1460 nM (active). In the case of O=C(Nc1ccccc1C(=O)O)c1ccc(NC(=O)C2CCCO2)cc1 (stereo not given), the Potency is reported as 16300 nM (active). With Nc1ccc2nc(-c3ccccc3)sc2c1 the Potency was 163 nM (active). With COc1c(C)cccc1C(=O)Nc1ccc(-c2nc3ccccc3s2)c(Cl)c1 the “activity change, negative = inhibition” value was -5.09% (inactive). With COc1ccc2nc(NC(=O)c3cccs3)sc2c1 the Potency was 20600 nM (active). Cc1c(NC(=O)c2cccs2)cccc1-c1nc2ccccc2s1 was tested, and the Potency was 4110 nM (active). With COc1ccc(NS(=O)(=O)c2cccc(C(=O)Nc3ccccc3C(=O)O)c2)cc1 the “activity change, negative = inhibition” value was -6.02% (inactive). CCOc1ccc2nc(NC(=O)c3cccnc3)sc2c1 was tested, and the Potency was 2910 nM (active). For CC(C)C(=O)Nc1cccc(C(=O)Nc2ccccc2C(=O)O)c1, the Potency was 5800 nM (active). c1ccc2sc(-c3ccc4c(c3)OCO4)nc2c1 was tested, and the Potency was 326 nM (active). In the case of COc1ccc2nc(NC(=O)c3ccco3)sc2c1, the Potency is reported as 1030 nM (active). With Nc1ccc(-c2nc3ccc(N)cc3s2)cc1 the Potency was 326 nM (active). Cc1ccc(C(=O)Nc2cccc(C(=O)O)c2)cc1 was tested, and the Potency was 32.6 nM (active). For CCn1c(C)nc2cc(-c3nc4n(n3)Cc3ccccc3-4)ccc21, the Potency was 23.1 nM (active). With COc1cccc(-c2nc3ccccc3s2)c1 the Potency was 1300 nM (active). Cc1ccc(C(=O)Nc2ccc(C(=O)O)cc2)cc1S(=O)(=O)NCc1ccccc1 was tested, and the “activity change, negative = inhibition” value was 3.69% (inactive). For O=C(Cc1ccccc1)Nc1ccccc1C(=O)Nc1ccc(C(=O)O)cc1, the “activity change, negative = inhibition” value was -2.27% (inactive). COc1ccc(C(=O)Nc2ccccc2C(=O)Nc2ccccc2C(=O)O)cc1 was tested, and the Potency was 580 nM (active). For O=C(O)c1cccc(NC(=O)c2ccc(COc3ccc(Cl)cc3)cc2)c1, the Potency was 3660 nM (active). COc1ccc(C(=O)Nc2ccccc2-c2nc3ccccc3s2)c(OC)c1 was tested, and the “activity change, negative = inhibition” value was -3.66% (inactive). With COc1ccc2nc(NC(=O)CCc3ccc(OC)c(OC)c3)sc2c1 the “activity change, negative = inhibition” value was 3.41% (inactive). For CC(C)(C)C(=O)Nc1ccc(-c2nc3ccccc3s2)cc1, the Potency was 11.6 nM (active). O=C(O)c1ccc(NC(=O)c2ccccc2NC(=O)c2cccc(Br)c2)cc1 was tested, and the Potency was 14600 nM (active). In the case of COc1ccc2nc(NC(=O)Cc3cccs3)sc2c1, the Potency is reported as 7300 nM (active). In the case of Oc1ccc(-c2nc3ccccc3s2)c(O)c1, the Potency is reported as 6510 nM (active). O=C(Nc1ccccc1-c1nc2ccccc2s1)c1ccc(Br)o1 was tested, and the “activity change, negative = inhibition” value was -1.3% (inactive). For COc1ccc2nc(NC(=O)CCc3nc(-c4ccccc4F)no3)sc2c1, the “activity change, negative = inhibition” value was -0.429% (inactive). In the case of COc1cc(OC)cc(C(=O)Nc2ccccc2-c2nc3ccccc3s2)c1, the “activity change, negative = inhibition” value is reported as 6.62% (inactive). COc1ccc(-c2nc3ccccc3s2)cc1NC(=O)c1ccc(F)cc1 was tested, and the “activity change, negative = inhibition” value was -7.28% (inactive). For COc1ccc(C(=O)Nc2ccccc2C(=O)N/N=C/c2ccc(O)c(OC)c2)cc1, the Potency was 3.7 nM (active). For CCOc1ccc2nc(NC(=O)c3ccccc3)sc2c1, the Potency was 326 nM (active). In the case of Cc1ccc2nc(-c3ccc(N)cc3)sc2c1, the Potency is reported as 81.9 nM (active). O=C(Nc1ccccc1C(=O)O)c1cccc(S(=O)(=O)N2CCCC2)c1 was tested, and the Potency was 13000 nM (active).
